Data published in PubChem BioAssay.
The source made the active and inactive calls. Unless noted, the rule behind the calls is not given here.

Legend:
[1] = system: Wnt5a (protein binding on small-molecule microarray); experiment: small molecules binding Wnt5a protein – biophysical, small-molecule microarray, 635/667 nm fluorescence, primary screen (AID 1142); conditions: 635 nm fluorescence, higher = more signal;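 note: fluorescence read at 667 nm with signal to noise per printed feature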
[2] = ATP-based viability of Huh7 replicon cells – cell-based, CellTiter-Glo luminescence, basal, 48 h, cytotoxicity control for HCV replication inhibitor project, primary screen (AID 1143); conditions: higher = more signal, called active from +8 up or from −8 down;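 note: Huh7 hepatoma cells carrying a hepatitis C replication reporter with no stimulus; test concentration not given here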
[3] = Pseudomonas biofilm growth suppression – PAO1 strain, BacTiter-Glo luminescence, LB-PBS, primary screen (AID 1144); conditions: P. aeruginosa PAO1 biofilm, 12 h, higher = more signal
[4] = basal CRE-LacZ reporter activity in PC12 – cell-based, unstimulated, primary screen (AID 1145); conditions: no forskolin, luminescence, 4.5 h, higher = more signal, called active from +8 up or from −8 down
[5] = forskolin-driven CRE-LacZ activity in PC12 – cell-based, CRE-LacZ reporter, forskolin-stimulated, primary screen (AID 1146); conditions: luminescence, 4.5 h, higher = more signal, called active from +8 up or from −8 down;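 note: PC12 cells with 6xCRE LacZ reporter stimulated by forskolin 10 µM; beta-galactosidase reporter signal reflecting CREB driven transcription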
[6] = molecular target: Streptavidin (Streptomyces avidinii) (UniProt P22629); experiment: compounds binding control protein streptavidin – biophysical, small-molecule microarray, 635/667 nm fluorescence, artefact control for SMM compound annotation, primary screen (AID 1147); conditions: higher = more signal;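 note: signal reflects streptavidin binding to arrayed compounds as a control protein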
[7] = probe aInhba binding on compound microarray – biochemical, small-molecule microarray, 635/667 nm fluorescence, primary screen (AID 1148); conditions: higher = more signal;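 note: score merges 667nm spot fluorescence with signal-to-noise for antibody binding to printed compounds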
[8] = molecular target: Torsin-1A (Homo sapiens) (UniProt O14656); experiment: TOR1A wild-type binding on microarray – cell lysate, small-molecule microarray, lysate, 635/667 nm, primary screen (AID 1149); conditions: COS7 hTOR1A-WT lysate, 635 nm fluorescence, higher = more signal
[9] = molecular target: Torsin-1A (Homo sapiens) (UniProt O14656); experiment: torsin A mutant lysate binding on microarrays – cell lysate, small-molecule microarray, COS7 lysate, 635/667 nm fluorescence, primary screen (AID 1150); conditions: COS7 hTOR1A mutant lysate, 635 nm fluorescence, higher = more signal;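 note: score pools 667 nm emission and signal to noise measuring lysate protein binding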
[10] = system: Sonic hedgehog protein (Shh); experiment: Sonic hedgehog microarray binding compounds – biochemical, small-molecule microarray, 635/667 nm fluorescence, primary screen (AID 1151); conditions: 635 nm fluorescence, higher = more signal;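 note: Shh protein binding to compounds spotted on small-molecule microarray slides; score combines spot fluorescence intensity with signal-to-noise across triplicate slides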

Chain of Streptavidin (Streptomyces avidinii) (P22629 whole entry, looked up): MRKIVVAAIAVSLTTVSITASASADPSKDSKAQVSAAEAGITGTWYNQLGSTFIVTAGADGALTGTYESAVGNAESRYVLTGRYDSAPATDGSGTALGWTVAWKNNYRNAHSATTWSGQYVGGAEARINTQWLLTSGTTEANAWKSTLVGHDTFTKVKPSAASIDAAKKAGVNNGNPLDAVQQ
Chain of Torsin-1A (Homo sapiens) (O14656 whole entry, looked up): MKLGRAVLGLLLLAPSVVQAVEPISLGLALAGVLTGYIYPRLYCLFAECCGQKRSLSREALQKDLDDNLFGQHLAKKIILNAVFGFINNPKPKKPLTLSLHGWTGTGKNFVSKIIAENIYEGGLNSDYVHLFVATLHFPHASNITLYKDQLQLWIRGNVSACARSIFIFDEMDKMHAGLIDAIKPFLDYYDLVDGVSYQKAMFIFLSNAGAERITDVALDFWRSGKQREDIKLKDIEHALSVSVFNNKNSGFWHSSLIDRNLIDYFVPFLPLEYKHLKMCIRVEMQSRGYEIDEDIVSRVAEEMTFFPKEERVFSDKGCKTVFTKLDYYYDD

SMILES	composite z-score [1]	z-score [2]	z-score [3]	z-score [4]	z-score [5]	composite z-score [6]	composite z-score [7]	composite z-score [8]	composite z-score [9]	composite z-score [10]
CC(C)(C)N1C(=O)[C@H]2[C@H]3[C@H](O)[C@H](O)CC(=O)[C@H]3CC[C@H]2C1=O	-0.0509	-1.06 (inactive)	0.925 (inactive)	0.62 (inactive)	0.95 (inactive)	-0.0955	-0.0405	0.128	0.29	0.696
CCN1C(=O)[C@H]2[C@H]3[C@H](O)[C@H](O)CC(=NOC[C@H]4O[C@H](c5ccccc5)C=C[C@@H]4Oc4ccc(OC)cc4)[C@@H]3CC[C@H]2C1=O	0.353	-0.509 (inactive)	1.13 (inactive)	0.843 (inactive)	0.126 (inactive)	0.29	0.0497	0.66	0.586	0.827
CC(C)=CCCC(C)=CCON=C1C[C@@H](O)[C@@H](O)[C@@H]2[C@@H]3C(=O)N(c4ccc(F)cc4F)C(=O)[C@@H]3CC[C@H]12	-0.112	-5.27 (inactive)	-0.206 (inactive)	-1.2 (inactive)	-0.358 (inactive)	0.0534	-0.0178	-0.37	0.171	1.01
C[C@@H]1CC[C@H]2C(=O)O[C@@H](COc3ccc(C(C)(C)C)cc3)CN2[C@@H]1c1ccc(Br)cc1	-0.176	0.301 (inactive)	0.256 (inactive)	0.764 (inactive)	0.403 (inactive)	-0.259	-0.0987	-0.351	-0.188	-0.445
COC(=O)[C@H](C)NC(=O)CCC1CC(OC(=O)NCc2ccc3c(c2)OCO3)CC2(CCCC(COC(=O)NCCc3ccccc3OC)O2)O1 (stereo not given in full)	-0.0418	-0.643 (inactive)	0.301 (inactive)	0.0167 (inactive)	0.711 (inactive)	-0.0673	-0.154	0.465	0.182	-0.004
O=C1C2=CC[C@H]3C(=O)N(c4cccc(Oc5ccccc5)c4)C(=O)[C@H]3[C@H]2[C@H](O)[C@@H]2O[C@H]12	0.0049	-6.01 (inactive)	0.478 (inactive)	0.699 (inactive)	19.7 (active)	0.284	-0.239	0.181	-0.111	0.264
COC(=O)CC=C[C@@H](C)[C@@H](C=NO[C@H](C)c1cn([C@H](CO)Cc2ccccc2)nn1)OC	0.247	-0.742 (inactive)	0.226 (inactive)	0.359 (inactive)	0.303 (inactive)	0.21	-0.128	1.09	1.78	1.08
CCOC(=O)[C@H](CC(C)C)NC(=O)CCC1CC(OC(=O)NCCc2ccc(F)cc2)CC2(CCCC(COC(=O)NCC(c3ccccc3)c3ccccc3)O2)O1 (stereo not given in full)	0.228	-0.361 (inactive)	-0.427 (inactive)	-0.438 (inactive)	-0.292 (inactive)	1.22	0.0111	-0.106	0.241	0.721
C#CCCCON=C1C[C@@H](O)[C@@H](O)[C@@H]2[C@@H]3C(=O)N(CC)C(=O)[C@@H]3CC[C@@H]12	-0.0855	0.0213 (inactive)	-0.327 (inactive)	-0.116 (inactive)	-0.14 (inactive)	-0.0757	-0.181	0.787	0.555	1.2
CC(C)C[C@H](NC(=O)CCC1CC(OC(=O)NCc2cccc3ccccc23)CC2(CCCC(COC(=O)NCc3ccccc3)O2)O1)C(=O)NCC(c1ccccc1)c1ccccc1 (stereo not given in full)	0.451	-0.363 (inactive)	-0.434 (inactive)	-0.258 (inactive)	0.728 (inactive)	0.396	-0.0963	0.317	0.0582	0.954
CC(CCN1CCCc2nc(C)c(C)cc21)=NO[C@@H](C)c1cc(-c2c(C)cc(C)cc2C)no1	0.0353	-0.636 (inactive)	-0.501 (inactive)	-0.0591 (inactive)	-0.559 (inactive)	0.327	0.111	0.464	-0.184	0.54
CC(C)CON=C1[C@H]2CCn3c(=O)n(Cc4cc5c(cc4Cl)OCO5)c(=O)n3[C@H]2[C@H](O)[C@@H]2O[C@H]12	0.26	-2.89 (inactive)	0.376 (inactive)	1.87 (inactive)	0.819 (inactive)	1.49	-0.0332	1.39	0.49	0.504
CCOC(=O)[C@H](Cc1ccccc1)NC(=O)CCC1CC(OC(=O)NCc2cccc3ccccc23)CC2(CCCC(COC(=O)NCC(c3ccccc3)c3ccccc3)O2)O1 (stereo not given in full)	0.177	-1.43 (inactive)	-0.873 (inactive)	0.286 (inactive)	0.155 (inactive)	0.164	-0.154	0.45	0.0748	0.613
COC(=O)[C@@H]1CC[C@H](C)[C@@H](c2ccc(C)cc2)N1C(=O)c1ccc(C=NOCC[C@@H]2C=C[C@H](OC(C)=O)[C@@H](COC(C)=O)O2)cc1	0.133	-0.689 (inactive)	0.637 (inactive)	4.56 (inactive)	-0.0189 (inactive)	0.342	-0.0477	0.612	0.481	0.681
O=C1CCCC=C1C(O)CCOC(c1ccccc1)(c1ccccc1)c1ccccc1 (stereo not given)	-0.263	-1.32 (inactive)	1.33 (inactive)	-0.344 (inactive)	1.57 (inactive)	-0.328	-0.128	-0.981	-0.0854	0.489
COC(=O)[C@@H]1CC[C@H](C)[C@@H](c2ccc(C)cc2)N1C(=O)c1ccc(C=NO[C@H](C)c2cn([C@@H]3COC[C@H]3O)nn2)cc1	0.177	-0.228 (inactive)	0.068 (inactive)	2.34 (inactive)	-0.377 (inactive)	-0.243	0.0001	0.28	0.603	0.749
C=COC[C@@H]1CN2[C@@H](CC[C@@H](C)[C@@H]2c2ccc(Br)cc2)C(=O)O1	-0.219	-2.67 (inactive)	-1.06 (inactive)	6.83 (inactive)	-0.544 (inactive)	-0.505	-0.253	0.348	-0.051	-0.211
COc1cccc([C@H]2Oc3ccc(OC)cc3C(=NOC[C@@H](O)COCc3ccco3)[C@@H]2O)c1	-0.217	-0.564 (inactive)	0.357 (inactive)	4.9 (inactive)	0.493 (inactive)	-0.903	-0.205	-1.7	-1.38	-0.0734
O=C1[C@H]2[C@H]3[C@H](O)[C@H](O)CC(=NOC[C@@H](O)COCc4ccco4)[C@H]3CC[C@H]2C(=O)N1C[C@@H]1CCCO1	0.228	0.208 (inactive)	-0.136 (inactive)	0.424 (inactive)	0.261 (inactive)	-0.0239	-0.111	3.31	2.75	0.793
CCOC(=O)[C@H](Cc1ccccc1)NC(=O)CCC1CC(OC(=O)NCc2ccc3c(c2)OCO3)CC2(CCCC(COC(=O)NCCC(C)C)O2)O1 (stereo not given in full)	0.403	-1.05 (inactive)	-0.749 (inactive)	-0.254 (inactive)	0.0924 (inactive)	0.789	0.0471	0.399	0.418	1.74
O=C(NN=C1C[C@@H](O)[C@@H](O)[C@@H]2[C@@H]3C(=O)N(C4CCCCC4)C(=O)[C@@H]3CC[C@H]12)OCc1ccccc1	0.476	0.0552 (inactive)	-0.19 (inactive)	0.338 (inactive)	-0.0351 (inactive)	0.0049	-0.082	0.118	0.416	-0.554
O=C1[C@H]2[C@H]3[C@H](O)[C@H](O)CC(=NOC[C@@H](O)COCc4ccco4)[C@H]3CC[C@H]2C(=O)N1Cc1ccccc1	-0.0661	-0.734 (inactive)	0.448 (inactive)	-0.474 (inactive)	0.479 (inactive)	-0.68	-0.182	0.246	0.462	1.38
O=C1C[C@@H](O)[C@@H](O)[C@@H]2[C@@H]3C(=O)N(c4cccc(Oc5ccccc5)c4)C(=O)[C@@H]3CC[C@H]12	0.114	0.393 (inactive)	0.247 (inactive)	2.51 (inactive)	0.287 (inactive)	0.0742	-0.183	0.162	0.331	0.669
Cc1cc2c(nc1C)CCCN2CC(O)CN1CCCc2nc(C)c(C)cc21	0.424	0.135 (inactive)	0.051 (inactive)	-0.704 (inactive)	-0.875 (inactive)	0.209	0.141	0.482	1.95	0.639
COC(=O)CC=C[C@@H](C)[C@@H](C=NOCC[C@@H]1C=C[C@H](OC(C)=O)[C@@H](COC(C)=O)O1)NS(=O)(=O)c1ccc(C)cc1	0.146	0.415 (inactive)	0.493 (inactive)	1.28 (inactive)	0.378 (inactive)	-0.376	-0.0523	1.14	1.44	0.554
CC1O[C@H]2C3=C(C(=O)[C@@H]4O[C@@H]4[C@H]3O)[C@@H]1C1[C@@H](C)OC=C3[C@H](O)C4O[C@@H]4C(=NOCc4ccccc4)[C@]312 (stereo not given in full)	0.161	-3.64 (inactive)	0.933 (inactive)	2.18 (inactive)	6.5 (inactive)	-0.438	-0.0963	1.66	-0.073	0.242
CCOC(=O)C1=NO[C@]2(C=C(Br)C3(OCCCO3)[C@H]3O[C@H]32)C1	0.0562	0.974 (inactive)	0.892 (inactive)	-0.254 (inactive)	1.65 (inactive)	-0.468	-0.163	0.748	1.42	0.0095
O=C1[C@H]2[C@H]3[C@H](O)[C@H](O)CC(=NOCc4ccccc4)[C@@H]3CC[C@H]2C(=O)N1c1ccc(F)cc1F	-0.0167	-1.69 (inactive)	-1 (inactive)	-0.469 (inactive)	-0.445 (inactive)	0.0494	-0.104	-0.111	-0.153	0.068
COc1ccc(COC(=O)NN=C2C[C@@H](O)[C@@H](O)[C@@H]3[C@@H]4C(=O)N(Cc5ccccc5)C(=O)[C@@H]4CC[C@H]23)cc1	-0.419	-0.541 (inactive)	0.43 (inactive)	0.702 (inactive)	-0.0005 (inactive)	0.273	-0.753	-0.429	-0.186	-1.44
